Inconclusive results are not listed. Calls of active or inactive are those of the source. The calls were made as follows: active = hit-call score of the fitted dose curve at least 0.9, where 1 is the maximum; inconclusive = response in the unintended direction; inactive = score below 0.9.

The test in a line: Tanguay_ZF_120hpf_OTIC_legacy: (Legacy) Oregon State University Tanguay Lab 120 Hour Post-fertilization zebrafish Assay for Otic Vesicle Malformation (AID 2283639). The protocol: Tanguay_ZF_120hpf_legacy is a whole embryo, multiplexed endpoint assay using zebrafish larvae exposed for 120 hours post fertilization on a 96-well plate.Tanguay_ZF_120hpf_OTIC_legacy is one of one assay component(s) measured or calculated from the Tanguay_ZF_120hpf_legacy assay. It is designed to make measurements of zebrafish development as detected with brightfield microscopy of developing zebrafish embryos.Data from the assay component Tanguay_ZF_120hpf_OTIC_legacy was analyzed into 1 assay endpoints. This assay endpoint, Tanguay_ZF_120hpf_OTIC_legacy, was analyzed in the positive analysis fitting direction relative to DMSO as the negative control and baseline of activity. Using a type of morphology reporter, gain-of-signal activity can be used to understand changes in developmentals as they relate to the whole embryo. To generalize the intended target to other relatable targets, this assay endpoint is annotated to the zebrafish development intended target family, where the subfamily is otic vesicle morphogenesis.
Zebrafish husbandry: Tropical 5D wild-type adult zebrafish were housed in at an approximate density of 1000 per 100 gallon tank at the Sinnhuber Aquatic Research Laboratory, Oregon State University, Corvallis, OR. Each tank was kept at standard laboratory conditions of 28C on a 14-h light/10-h dark photoperiod in fish water consisting of reverse osmosis water supplemented with a commercially available salt (Instant Ocean). Spawning funnels were placed into the tanks the night prior, and embryos were collected and staged. […] Ten microliters of each row of dilution plate 2 was added to 2 exposure plates. The final DMSO concentration used was 0.64% (vol/vol). Thirty-two embryos were also exposed to 5uM trimethyltin chloride (positive control). Plates were sealed to prevent evaporation and foil covered to reduce light exposure and kept in a 28C incubator. Embryos were statically exposed until 120 hpf. At 24 hpf, embryos were assessed for photomotor response using a custom photomotor response analysis tool (PRAT) and for developmental toxicity endpoints (MO24: mortality at 24 hpf, DP: developmental progression, SM: spontaneous movement, and NC: notochord distortion). At 120 hpf, locomotor activity was measured using Viewpoint Zebralab and assessed for 18 endpoints. Zebrafish acquisition and analysis program (ZAAP), a custom program designed to inventory, acquire, and manage zebrafish data, was used to collect developmental endpoints as either present or absent (i.e., binary responses were recorded). If mortality occurred for an embryo (at either 24 or 120 hpf), the non-mortality endpoints were not measured.
For `CCOCCOCCO`, the compound was called inactive.
For `Nc1nc(Cl)nc2c1ncn2[C@H]1C[C@H](O)[C@@H](CO)O1` the value was “inactive”; for `Cc1ccc(C(C)(C)C)c(O)c1`, “inactive”; for `O=C(O)c1[nH]n(-c2ccc(S(=O)(=O)O)cc2)c(=O)c1N=Nc1ccc(S(=O)(=O)O)cc1`, “inactive”.
Take `CCCCC(CC)COC(=O)CCCCCCCC(=O)OCC(CC)CCCC` (stereo not given): the result was inactive.
For `CC(=O)O[C@]1(C(C)=O)CC[C@H]2[C@@H]3C=C(Cl)C4=CC(=O)[C@@H]5C[C@@H]5[C@]4(C)[C@H]3CC[C@@]21C` the value was “inactive”; for `O=C(Oc1ccccc1)c1cccc(C(=O)Oc2ccccc2)c1`, “inactive”.
For `CC1(C)C(=O)NC(=O)N1CO` the value was “inactive”; for `C/C=C/c1ccc(OC)cc1`, “inactive”; for `CC1=C(C)S(=O)(=O)CCS1(=O)=O`, “inactive”.
For `CCCCC(CC)CO` (stereo not given) the value was “inactive”; for `COc1ccc(OC(F)(F)F)cc1CN[C@H]1CCCN[C@H]1c1ccccc1`, “inactive”; for `CCCCCCCCCC[N+](C)(C)[O-]`, “inactive”.
For `Cn1cnc2c1c(=O)[nH]c(=O)n2C`, the call was inactive.
Under `CC(C)c1cccc(C(C)C)c1` stands “inactive”; under `CCCCCCC(CCCCCCCCCCC(=O)OCC(COC(C)=O)OC(C)=O)OC(C)=O` (stereo not given), “inactive”.
For `CCCCC(CC)COP(=O)(OCC(CC)CCCC)OCC(CC)CCCC` (stereo not given) the value was “inactive”; for `O=C1c2c(O)cccc2Cc2cccc(O)c21`, “inactive”.
For `CS(=O)(=O)c1ccc([C@@H](C[C@H]2CCC(=O)C2)C(=O)Nc2cnccn2)cc1Cl` the value was “inactive”; for `CC(C)(O)c1ccc(CNC(=O)c2cccnc2Oc2ccc(F)cc2)cc1`, “inactive”.
For `CC(C)OC(=O)C(C)(C)Oc1ccc(C(=O)c2ccc(Cl)cc2)cc1`, the outcome was inactive.
Under `C#CC(O)C(CC)CCCC` (stereo not given) stands “inactive”.
For `NCCOCCOCCN` the value was “inactive”.
For the compound `CN(C)C(=O)NC1(c2ccccc2)CCN(CC[C@@]2(c3ccc(F)c(F)c3)CN(C(=O)c3ccccc3)CCO2)CC1`, the compound was called inactive.
Consider `CC(C)NCC(O)c1ccc(O)c(O)c1` (stereo not given), for which the compound was classed as inactive.
Under `CCCCCCC(C=O)=Cc1ccccc1` stands “inactive”; under `CN(C)CCCN(C)CCCN(C)C`, “inactive”.
For `O=[Si]=O` the value was “inactive”; for `CCN(CC)CCOc1ccc(C(=C(Cl)c2ccccc2)c2ccccc2)cc1`, “inactive”; for `CCCCCCCC(=O)OC`, “inactive”.
With `CCCC[C@H]1CN(CC2CCOCC2)C(=O)OC12CCN(C1(C)CCN(C(=O)c3c(C)ncnc3C)CC1)CC2`, the outcome was inactive.
For `CSc1ccc(Oc2ccc(S(N)(=O)=O)cc2CN(C)C)cc1C` the value was “inactive”.
For `CCCCCCCCCCCCCCCCO`, the compound was classed as inactive.
For `COC(=O)CCC(=O)OC` the value was “inactive”; for `CCc1nc(N)nc(N)c1-c1ccc(Cl)cc1`, “inactive”; for `Cc1c(C)c2c(c(C)c1O)CCC(C)(COc1ccc(CC3SC(=O)NC3=O)cc1)O2` (stereo not given), “inactive”.
For `O=C(N[C@@H](c1ccccc1)[C@@H]1CCCCN1)c1cccc(C(F)(F)F)c1Cl` the value was “inactive”; for `NC(=Nc1ccccc1)Nc1ccccc1`, “inactive”.
Turning to `O=C1NC(=O)C(c2ccccc2)(c2ccccc2)N1`, the call was inactive.
In the case of `Oc1ccc(O)cc1`, the compound was classed as inactive.

(Values after PubChem BioAssay (EPA / NIEHS).)
